Laboratory results: paper PMC5540273 (PLoS ONE, 2017)

Experiments:
Details in all cases: concentration: 1 μM, replicates: in singlicate; n = 1
SgK110 = tested on: SgK110
TAK1 = tested on: T1, TAK1
T1 construct: gene MAP3K7

TAOK1 = tested on: TAOK1
TAOK2 = tested on: TAOK2
TAOK3 = tested on: TAOK3
TBK1 = tested on: TBK1
TEC = tested on: TEC
TESK1 = tested on: TESK1
TGFBR1 = tested on: TGFBR1
TGFBR2 = tested on: TGFBR2
TIE1 = tested on: TIE1
TIE2 = tested on: T2, TIE2
T2 construct: gene TEK

TLK1 = tested on: TLK1
TLK2 = tested on: TLK2
TNIK = tested on: TNIK
TNK1 = tested on: TNK1
TNK2 = tested on: TNK2
TNNI3K = tested on: TNNI3K
TRKA = tested on: T3, TRKA
T3 construct: gene NTRK1

TRKB = tested on: TRKB
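Further: KINOMEscan kinase panel screen.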

Structure (SMILES)	%Inh (SgK110) [%]	%Inh (TAK1) [%]	%Inh (TAOK1) [%]	%Inh (TAOK2) [%]	%Inh (TAOK3) [%]	%Inh (TBK1) [%]	%Inh (TEC) [%]	%Inh (TESK1) [%]	%Inh (TGFBR1) [%]	%Inh (TGFBR2) [%]	%Inh (TIE1) [%]	%Inh (TIE2) [%]	%Inh (TLK1) [%]	%Inh (TLK2) [%]	%Inh (TNIK) [%]	%Inh (TNK1) [%]	%Inh (TNK2) [%]	%Inh (TNNI3K) [%]	%Inh (TRKA) [%]	%Inh (TRKB) [%]
Nc1nc(-c2ccc3c(N)n[nH]c3c2)cc(N2CCC[C@@H](C(=O)Nc3ccccc3)C2)n1.O=C(O)C(F)(F)F.O=C(O)C(F)(F)F [GSK2288359]	0	5	0	0	0	31	0	18	22	0	0	0	15	10	0	0	1	5	0	0
CS(=O)(=O)CCNCc1nc(-c2ccc3ncnc(Nc4ccc(OCc5cccc(F)c5)c(Cl)c4)c3c2)cs1.Cl [GW583340]	0	0	0	0	0	14	0	80	0	0	0	0	22	0	0	0	6	0	0	0
Clc1cc(Nc2ncnc3cc[nH]c23)ccc1OCc1ccccn1	0	9	0	0	0	4	0	7	15	0	10	23	26	4	22	0	5	2	2	12
CN1c2ccc(-c3ccc(C(=O)NCCO)cc3)cc2-c2[nH]ncc2S1(=O)=O	0	63	0	30	0	31	1	17	0	0	0	3	22	30	43	52	10	3	0	0
CCc1nc(-c2cccc(C)c2)c(-c2ccnc(NC(=O)c3ccccc3)c2)s1	18	35	0	0	0	10	18	0	32	0	0	0	13	0	62	27	9	0	17	0
N#Cc1ccc(Oc2ccc(Nc3ncnc4cc[nH]c34)cc2Cl)cc1	0	7	0	0	0	24	0	5	1	5	0	20	22	0	9	0	2	26	17	0
Cn1ccc2ncnc(Nc3ccc(Oc4cccc(Cl)c4)c(Cl)c3)c21	11	25	0	0	0	28	96.7	13	4	0	0	26	22	9	17	0	0	11	0	0
Cc1ccc(O)cc1Nc1cc(C(F)(F)F)nc2ccc(-c3ccncc3)cc12 [GW630823]	0	0	0	5	0	5	92.1	6	5	0	0	3	21	0	1	0	17	14	0	0
